± gives the standard deviation.

Consider 40 sequences from the supplement of paper PMC10338343.

For one assay, the system named is MILI (PIWIL2) piRISC loaded with L1MC piRNA (26 nt). Briefly: pre-steady-state target cleavage rate (min^-1); guide: L1MC piRNA 5'p-UAACUAAAUACUAUGCAAGCUGUAGG; MIWI and MILI are mouse PIWI proteins and EfPiwi is from a freshwater sponge; tags in brackets are library labels; higher = faster piRNA-guided slicing of the target. Particulars: auxiliary factor: 500 nM mouse GTSF1. In a few lines: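 Cleave-'n-Seq reactions paired 0.1 nM transcribed, DNA-blocked target RNA library with 1 nM active affinity-purified piRISC holding one synthetic guide, plus or minus 500 nM GTSF1 partner protein, in HEPES–potassium acetate buffer at 33 °C for 0–8 or 0–960 min. After sequencing of uncleaved targets and normalisation to depth and weakly complementary targets, the pre-steady-state cleavage rate was taken from a burst-and-steady-state fit. Three trials were pooled, and k3 was capped at 0.0001 min^-1.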
Consider UCCUGGAUGUCCUUGCAUAGUAUUUUCAUA, for which the “pre-steady-state target cleavage rate” value was 0.0192 ± 0.0081.

As to UCCUGGAUGUCCUUGUCAUAGUAUUUAGUUA, the “pre-steady-state target cleavage rate” value amounted to 0.0189 ± 0.009.

As to UCCUGGAACAGCUUGCAUAGAAAUUAGUUA, the “pre-steady-state target cleavage rate” value was found to be 0.0351 ± 0.0085.

UCCUGGAUGUCCUUGCAUUCUAUUUAGUUA: the “pre-steady-state target cleavage rate” value was 0.00856 ± 0.0043.

As for UCCUGGAACAGCUUGCAUAGAAUUUAGAAA, the “pre-steady-state target cleavage rate” value was determined as 0.0206 ± 0.0083.

UCCUCCUACAGCUUGGUAAGUAUUUAGAAA: the “pre-steady-state target cleavage rate” value is 0.0543 ± 0.013.

With UCCUGGAUGUGCUUGCAUAGUAUUAUGUUA, the “pre-steady-state target cleavage rate” value was 0.0376 ± 0.013.

UCCUCCUACACCUUGCAUAGUAUUUACUUA: the “pre-steady-state target cleavage rate” value turned out to be 0.128 ± 0.038.

Consider UCCUGGUACUGCUUGCAUAGUAUUAAGUUA, for which the “pre-steady-state target cleavage rate” value is 0.15 ± 0.035.

As to UCCUGGAUGUCGAUGCAUAGUUAUUUAGUUA, the “pre-steady-state target cleavage rate” value amounted to 0.00685 ± 0.0037.

As for UCCUGGAUGUCCUUGCAUAGUAUUAUGUUA, the “pre-steady-state target cleavage rate” value was determined as 0.00972 ± 0.0046.

Take UCCUGGAUGUGCUUGCAUAGUAUUUCGUUA: the “pre-steady-state target cleavage rate” value is 0.0261 ± 0.0098.

Take UCCUGCUACAGCUAGCAUAGUAUUUAGAUA: the “pre-steady-state target cleavage rate” value worked out at 0.151 ± 0.028.

Consider UCCUCCUACAGGAAGCAUAGUAUUUAGAAA, for which the “pre-steady-state target cleavage rate” value is 0.107 ± 0.017.

On to UCCUGGAACAGCUUGCAUAGUAAUUUCAAA, for which the “pre-steady-state target cleavage rate” value is 0.0786 ± 0.026.

Turning to UCCUGGAUGUCGUUGCAUAGUAUCUAGUUA, the “pre-steady-state target cleavage rate” value stood at 0.11 ± 0.019.

As for UCCUGGAUGAGCUUGCAUACUAUUUUGUUA, the “pre-steady-state target cleavage rate” value stood at 0.0073 ± 0.005.

UCCUGGAUGUCGAUGCAUAGUAUUUUCUUA: the “pre-steady-state target cleavage rate” value is 0.011 ± 0.006.

For UCCUGGAUGAGCAACCAUAGUAUUUAGUUA, the “pre-steady-state target cleavage rate” value was determined as 0.0437 ± 0.011.

As for UCCUGGAACAGCUACGAUAGUAUUUAGUUA, the “pre-steady-state target cleavage rate” value is 0.147 ± 0.011.

As to UCCUGGAACAGCUUGGUUAGUAUUUAGAAA, the “pre-steady-state target cleavage rate” value is 0.16 ± 0.04.

For the sequence UCCUGGAUGUCCUUGCAUAGUAUUUCGUUA, the “pre-steady-state target cleavage rate” value is 0.0489 ± 0.017.

Turning to UCCUGGAUGUCGAAGCAUAGUAUUGAGUUA, the “pre-steady-state target cleavage rate” value is 0.00685 ± 0.0034.

Take UCCUGGAACAGCUUGCAUAGUUUUUACUUA: the “pre-steady-state target cleavage rate” value worked out at 0.0363 ± 0.011.

For the sequence UCCUGGUAGAGCUUCCAUAGUAUUUAGUUA, the “pre-steady-state target cleavage rate” value stood at 0.0967 ± 0.033.

As to UCCUGGAUGUCCUUGCAUAGUAUUAUAGUUA, the “pre-steady-state target cleavage rate” value worked out at 0.122 ± 0.019.

Turning to UCCUGGUACAGCUUGCAUUCUAUUUAGUUA, the “pre-steady-state target cleavage rate” value came to 0.0335 ± 0.018.

As for UCCUGGAAGUCCUUGCAUAGUAUUUACAAA, the “pre-steady-state target cleavage rate” value was 0.0598 ± 0.018.

For UCCUGGAUGAGCAUGCAUAGUAUUUACAAA, the “pre-steady-state target cleavage rate” value is 0.0679 ± 0.018.

Consider UCCUGGAUGUCGAUGCAUUGUAUUUAGUUA, for which the “pre-steady-state target cleavage rate” value is 0.0091 ± 0.0037.

For the sequence UCCUGGAUGUCCUUGCAUAGUAUAAAGUAA, the “pre-steady-state target cleavage rate” value was 0.0169 ± 0.0066.

Turning to UCCUGGAUGUCGUUGCAUAGUAUUUAGAUA, the “pre-steady-state target cleavage rate” value is 0.0436 ± 0.017.

Consider UCCUGGAACAGCUUGGAUAGUAUUUAGAUA, for which the “pre-steady-state target cleavage rate” value amounted to 0.137 ± 0.024.

As for UCCUGGAUGACCUUCCAUAGUAUUUAGUUA, the “pre-steady-state target cleavage rate” value is 0.024 ± 0.0096.

Take UCCUGGAUGAGCUUGCAUAGUAUUAAGAUA: the “pre-steady-state target cleavage rate” value was 0.00532 ± 0.0045.

For the sequence UCCUGGUACAGCUUGCUUAGUAUUUACAAA, the “pre-steady-state target cleavage rate” value came out at 0.0242 ± 0.009.

Consider UCCUGGAUGUGCUUGCAUAGAAUUAAGUUA, for which the “pre-steady-state target cleavage rate” value was found to be 0.00431 ± 0.003.

Staying with this assay, now noted: auxiliary factor: none (no GTSF1).
For UCCUGGAUGUCGAACCAUACAAUUUAGUUA, the “pre-steady-state target cleavage rate” value was under 0.0001.

For UCCUGGAUGUCGAACGUAAGUUUUAGUUA, the “pre-steady-state target cleavage rate” value is under 0.0001.

Consider UCCUGGAUGUCGUUGCAUAGUUAAUAGUUA, for which the “pre-steady-state target cleavage rate” value was 0.00434 ± 0.0022.
